Source: PubChem BioAssay (NCATS)
Inconclusive results are not listed. Activity calls are given as the source filed them. Unless noted, the call rests on the fitted dose curve; in most records, active means well fitted curve in the direction sought with a large enough effect in the repeat runs; inconclusive means weak or mixed curves; inactive means no such curve, though single readings can be large; an effect the other way counts as inactive or inconclusive.

Molecular target: Calcium and integrin-binding protein 1 (Homo sapiens) (UniProt Q99828)
Assay: Primary qHTS for Identification of Calcium Integrin Binding Protein 1 (CIB1) Competitor (AID 1508620; active means well fitted curve in the direction sought with a large enough effect; an effect the other way counts as inactive or inconclusive;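 further: GST tagged CIB1 binding a fluorescein labelled alphaIIb integrin peptide tracer; top concentration of the series differs between compounds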)
Conditions: CIB1-GST / FITC-alphaIIb peptide fluorescence polarization; series mostly up to 114 µM; activity change, negative = inhibition: at the top concentration
Outline: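 Fluorescence polarization competition: CIB1-GST (1 uM final) preincubated with compound 15 min at room temperature, then FITC-labeled alphaIIb peptide (100 nM final) added for another 15 min. Polarization read at Ex 480/Em 540.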
On the % scale 0 is the no-effect control and ±100 the full control effect.

Chain of Calcium and integrin-binding protein 1 (Homo sapiens) (Q99828 whole entry, looked up): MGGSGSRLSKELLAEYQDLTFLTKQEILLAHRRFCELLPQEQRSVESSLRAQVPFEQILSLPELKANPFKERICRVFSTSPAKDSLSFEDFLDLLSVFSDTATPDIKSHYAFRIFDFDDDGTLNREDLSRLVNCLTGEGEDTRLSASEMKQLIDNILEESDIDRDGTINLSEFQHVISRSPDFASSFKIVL

Row | SMILES | activity change, negative = inhibition
1 | O=C(Nc1ccccc1)N1CCN(Cc2ccc3ccccc3n2)CC1 | -3.39% (inactive)
2 | COc1ncc2cc(C(=O)Nc3cc(C(=O)NCc4cccc(Cl)c4)ccc3Cl)c(=O)[nH]c2n1 | 2.98% (inactive)
3 | CC(=O)N1CCN(C(=O)Cc2ccc(Nc3ncc(F)c(Nc4ccc(C(=O)Nc5ccccc5Cl)cc4)n3)cc2)CC1 | 3.93% (inactive)
4 | CC(C)(C)Nc1nc2cc(Cl)c(Cl)cc2nc1S(C)(=O)=O | 4.03% (inactive)
5 | C#CCN(Cc1cc2c(=O)[nH]c(C)nc2cc1Br)c1ccc(C(=O)NCc2cccnc2)cc1 | 28.8% (inactive)
6 | COc1cc2ncnc(N3CCC(Oc4cnc5ccccc5n4)C3)c2cc1OC (stereo not drawn) | -3.07% (inactive)
7 | CCO[C@@H]1OC(=O)C[C@@H]1NC(=O)[C@@H]1CCCN1C(=O)[C@@H](NC(=O)c1ccc(N)c(Cl)c1)C(C)(C)C | -3.94% (inactive)
8 | COc1cc2nc(N3CCC(N4CCCCC4)CC3)nc(NC3CCCCCC3)c2cc1OC | 6.28% (inactive)
9 | COc1cc(N)c(Cl)cc1C(=O)NC[C@@H]1CCN2CCC[C@@H]12 | -4.51% (inactive)
10 | Cc1nc2sc(C(=O)NCc3ccncc3)c(N)c2c(C)c1Cl | -4.14% (inactive)
11 | CCOc1cc(CC(=O)NC(CC(C)C)c2ccccc2N2CCCCC2)ccc1C(=O)O (stereo not drawn) | 2.52% (inactive)
12 | C=CC(=O)Nc1cccc(CN2C(=O)N(c3c(Cl)c(OC)cc(OC)c3Cl)Cc3cnc(NCCCCN(CC)CC)nc32)c1 | 0.933% (inactive)
13 | CN(C)c1nc(NC2CCC(NCCc3ccc(Br)cc3OC(F)(F)F)CC2)nc2ccccc12 (stereo not drawn) | 23.9% (inactive)
14 | CCCCCCOc1cc2c(cc1N(C)c1ncc(C(=O)O)cn1)C(C)(C)CCC2(C)C | -8.02% (inactive)
15 | NC1CCC(Nc2cc(-c3cccc(NCc4cccc(F)c4)n3)c(Cl)cn2)CC1 (stereo not drawn) | -9.07% (inactive)
16 | Cc1oc2ccccc2c1CNC(=O)NCc1cccs1 | 5.36% (inactive)
17 | CC(C)(C#N)c1ccc(N2C(=O)OCc3cnc4ccc(-c5cnc6ccccc6c5)cc4c32)cc1 | 7.14% (inactive)
18 | Cc1onc(C(=O)N2CCN(C(c3ccc(Cl)cc3)c3ccc(Cl)cc3)CC2)c1[N+](=O)[O-] | 1.2% (inactive)
19 | CCOC(=O)c1cc(C#N)c(N2CCC(C(=O)NS(=O)(=O)Cc3ccccc3)CC2)nc1C | -17.1% (inactive)
20 | Cc1ccc(C(=O)Nc2noc3ccccc23)cc1 | -5.67% (inactive)

Row | SMILES | activity change, negative = inhibition
21 | O=C(NCc1ccccn1)Nc1nnc(-c2ccco2)o1 | -9.23% (inactive)
22 | CC(C)(C)NCCCNC(=O)c1cccc(Br)c1 | 3.75% (inactive)
23 | c1ccc(N2CCN(CCc3nn[nH]n3)CC2)cc1 | 2.95% (inactive)
24 | NC(=O)Nc1cc(-c2cccc(F)c2)sc1C(=O)NC1CCCNC1 (stereo not drawn) | 1.47% (inactive)
25 | O=C(O)C1CN(Cc2ccc(-c3nc4cc(Cc5ccccc5F)ccc4s3)c(F)c2)C1 | 2.04% [at 30.2 µM] (inactive)
26 | O=C(O)[C@@H]1C[C@H]2C[C@@H](CCc3nn[nH]n3)CC[C@H]2CN1 | 1.21% (inactive)
27 | CC(C)C(CO)Nc1nc(Nc2cc(N)cc(Cl)c2)c2ncn(C(C)C)c2n1 (stereo not drawn) | -0.695% (inactive)
28 | CC(C)(C)c1ccc(S(=O)(=O)NCc2ccc(C(=O)Nc3cccnc3)cc2)cc1 | -6.88% (inactive)
29 | COC(=O)CCSCc1ccc(-c2onc(C)c2NC(=O)OC(C)c2ccccc2Cl)cc1 (stereo not drawn) | 1.95% (inactive)
30 | CCCN1CCN(c2ccc(C(=O)NC3(C(=O)NCC#N)CCCCC3)cc2)CC1 | 3.18% (inactive)
31 | O=C(O)c1ccccc1NC(=O)N1CCC(c2ccccc2C(F)(F)F)CC1 | -1.85% (inactive)
32 | CC1CCN(C(=O)CC#N)CC1N(C)c1ncnc2[nH]ccc12 (stereo not drawn) | 2.6% (inactive)
33 | Cc1cccc(Oc2cnc(=O)[nH]c2)c1 | 5.21% (inactive)
34 | O=S(=O)(NCC1CC1)c1ccc(Nc2nccc(N3CCCc4cc(O)ccc43)n2)cc1 | -0.482% (inactive)
35 | NC(=O)c1cnc(NCCc2ccc(O)c(Cl)c2)nc1NCc1ccccc1 | 0.0727% (inactive)
36 | CNCc1ccc(-c2cc(-c3nc(-c4ccc(S(=O)(=O)C(C)C)cc4)cnc3N)on2)cc1 | 18.7% (inactive)
37 | Cc1cc(OCc2nnc(SC3CCCC3)n2-c2cccnc2)ccc1-c1ccc(S(C)(=O)=O)cc1 | -2.23% (inactive)
38 | CCc1cc(CN2CC(C(=O)O)C2)sc1-c1noc(-c2ccc(Oc3ccccc3)cc2)n1 | 6.35% [at 57.7 µM] (inactive)
39 | O=C(O)c1cccc(S(=O)(=O)N2CCc3ccccc3C2)c1 | -3.02% (inactive)

Molecular target: Cytochrome P450 2D6 (Homo sapiens) (UniProt P10635)
Assay: Cytochrome P450 family 2 subfamily D member 6 (CYP2D6) small molecule antagonists: luciferase biochemical (cell-free) qHTS assay (AID 1645840); further: nearly all actives have a fitted effect of over 55% in size; further: potency means the concentration at half of the fitted maximal effect
Conditions: P450-Glo CYP2D6 enzyme, luciferin luminescence, 1 h; series mostly up to 57.4 µM; activity change, negative = inhibition: at the top concentration
Outline: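 P450-Glo luminescent screen: recombinant CYP2D6 enzyme–proluciferin substrate mix preincubated with compound 10 min at room temperature, then NADPH regeneration added for 1 h at room temperature. Detection reagent added for 20 min; luciferin light read as relative luminescence units.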

Chain of Cytochrome P450 2D6 (Homo sapiens) (P10635 whole entry, looked up): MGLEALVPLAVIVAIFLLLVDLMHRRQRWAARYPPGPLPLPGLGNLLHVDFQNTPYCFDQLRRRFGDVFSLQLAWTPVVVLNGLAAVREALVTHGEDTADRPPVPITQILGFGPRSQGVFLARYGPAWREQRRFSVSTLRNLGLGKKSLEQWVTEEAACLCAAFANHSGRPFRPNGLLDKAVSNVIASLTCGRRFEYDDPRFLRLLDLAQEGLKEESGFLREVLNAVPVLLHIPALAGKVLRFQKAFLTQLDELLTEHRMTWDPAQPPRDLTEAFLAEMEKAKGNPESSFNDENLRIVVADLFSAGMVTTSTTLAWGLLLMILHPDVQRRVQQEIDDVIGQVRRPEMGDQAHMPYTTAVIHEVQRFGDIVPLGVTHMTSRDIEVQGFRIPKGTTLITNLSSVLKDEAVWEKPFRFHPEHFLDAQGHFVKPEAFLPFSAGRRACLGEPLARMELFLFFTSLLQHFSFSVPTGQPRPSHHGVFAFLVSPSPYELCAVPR

Row | SMILES | activity change, negative = inhibition | Potency
40 | O=C(Nc1ccccc1)N1CCN(Cc2ccc3ccccc3n2)CC1 | -16.7% (inactive) | 
41 | COc1ncc2cc(C(=O)Nc3cc(C(=O)NCc4cccc(Cl)c4)ccc3Cl)c(=O)[nH]c2n1 | 9.67% (inactive) | 
42 | CC(=O)N1CCN(C(=O)Cc2ccc(Nc3ncc(F)c(Nc4ccc(C(=O)Nc5ccccc5Cl)cc4)n3)cc2)CC1 | -21.4% (inactive) | 
43 | CC(C)(C)Nc1nc2cc(Cl)c(Cl)cc2nc1S(C)(=O)=O |  | 6.01 µM (active)
44 | C#CCN(Cc1cc2c(=O)[nH]c(C)nc2cc1Br)c1ccc(C(=O)NCc2cccnc2)cc1 | 1.1% (inactive) | 
45 | COc1cc2ncnc(N3CCC(Oc4cnc5ccccc5n4)C3)c2cc1OC (stereo not drawn) | -17% (inactive) | 
46 | CCO[C@@H]1OC(=O)C[C@@H]1NC(=O)[C@@H]1CCCN1C(=O)[C@@H](NC(=O)c1ccc(N)c(Cl)c1)C(C)(C)C | 7.55% (inactive) | 
47 | COc1cc2nc(N3CCC(N4CCCCC4)CC3)nc(NC3CCCCCC3)c2cc1OC |  | 7.56 µM (active)
48 | COc1cc(N)c(Cl)cc1C(=O)NC[C@@H]1CCN2CCC[C@@H]12 |  | 10.7 µM (active)
49 | Cc1nc2sc(C(=O)NCc3ccncc3)c(N)c2c(C)c1Cl |  | 2.39 µM (active)
50 | CCOc1cc(CC(=O)NC(CC(C)C)c2ccccc2N2CCCCC2)ccc1C(=O)O (stereo not drawn) | 0.939% (inactive) | 
51 | C=CC(=O)Nc1cccc(CN2C(=O)N(c3c(Cl)c(OC)cc(OC)c3Cl)Cc3cnc(NCCCCN(CC)CC)nc32)c1 |  | 21.3 µM (active)
52 | CN(C)c1nc(NC2CCC(NCCc3ccc(Br)cc3OC(F)(F)F)CC2)nc2ccccc12 (stereo not drawn) |  | 2.68 µM (active)
53 | CCCCCCOc1cc2c(cc1N(C)c1ncc(C(=O)O)cn1)C(C)(C)CCC2(C)C |  | 10.7 µM (active)
54 | NC1CCC(Nc2cc(-c3cccc(NCc4cccc(F)c4)n3)c(Cl)cn2)CC1 (stereo not drawn) |  | 15.1 µM (active)
55 | Cc1oc2ccccc2c1CNC(=O)NCc1cccs1 |  | 1.9 µM (active)
56 | CC(C)(C#N)c1ccc(N2C(=O)OCc3cnc4ccc(-c5cnc6ccccc6c5)cc4c32)cc1 | -7.06% (inactive) | 
57 | Cc1onc(C(=O)N2CCN(C(c3ccc(Cl)cc3)c3ccc(Cl)cc3)CC2)c1[N+](=O)[O-] | 10% (inactive) | 
58 | CCOC(=O)c1cc(C#N)c(N2CCC(C(=O)NS(=O)(=O)Cc3ccccc3)CC2)nc1C | -1.6% (inactive) | 
59 | Cc1ccc(C(=O)Nc2noc3ccccc23)cc1 |  | 7.56 µM (active)

Row | SMILES | activity change, negative = inhibition | Potency
60 | O=C(NCc1ccccn1)Nc1nnc(-c2ccco2)o1 | 7.96% (inactive) | 
61 | CC(C)(C)NCCCNC(=O)c1cccc(Br)c1 |  | 0.849 µM (active)
62 | c1ccc(N2CCN(CCc3nn[nH]n3)CC2)cc1 | 5.33% (inactive) | 
63 | NC(=O)Nc1cc(-c2cccc(F)c2)sc1C(=O)NC1CCCNC1 (stereo not drawn) |  | inactive
64 | O=C(O)C1CN(Cc2ccc(-c3nc4cc(Cc5ccccc5F)ccc4s3)c(F)c2)C1 | 8.94% [at 11.5 µM] (inactive) | 
65 | O=C(O)[C@@H]1C[C@H]2C[C@@H](CCc3nn[nH]n3)CC[C@H]2CN1 | 1.85% (inactive) | 
66 | CC(C)C(CO)Nc1nc(Nc2cc(N)cc(Cl)c2)c2ncn(C(C)C)c2n1 (stereo not drawn) |  | 23.9 µM (active)
67 | CC(C)(C)c1ccc(S(=O)(=O)NCc2ccc(C(=O)Nc3cccnc3)cc2)cc1 |  | 6.74 µM (active)
68 | COC(=O)CCSCc1ccc(-c2onc(C)c2NC(=O)OC(C)c2ccccc2Cl)cc1 (stereo not drawn) |  | 2.68 µM (active)
69 | CCCN1CCN(c2ccc(C(=O)NC3(C(=O)NCC#N)CCCCC3)cc2)CC1 | 8.9% (inactive) | 
70 | O=C(O)c1ccccc1NC(=O)N1CCC(c2ccccc2C(F)(F)F)CC1 | -26.8% (inactive) | 
71 | CC1CCN(C(=O)CC#N)CC1N(C)c1ncnc2[nH]ccc12 (stereo not drawn) | -4.59% (inactive) | 
72 | Cc1cccc(Oc2cnc(=O)[nH]c2)c1 | 1.3% (inactive) | 
73 | O=S(=O)(NCC1CC1)c1ccc(Nc2nccc(N3CCCc4cc(O)ccc43)n2)cc1 |  | 8.49 µM (active)
74 | NC(=O)c1cnc(NCCc2ccc(O)c(Cl)c2)nc1NCc1ccccc1 |  | 15.1 µM (active)
75 | CNCc1ccc(-c2cc(-c3nc(-c4ccc(S(=O)(=O)C(C)C)cc4)cnc3N)on2)cc1 | -4.86% (inactive) | 
76 | Cc1cc(OCc2nnc(SC3CCCC3)n2-c2cccnc2)ccc1-c1ccc(S(C)(=O)=O)cc1 | -5.12% (inactive) | 
77 | CCc1cc(CN2CC(C(=O)O)C2)sc1-c1noc(-c2ccc(Oc3ccccc3)cc2)n1 | -24.1% [at 23.9 µM] (inactive) | 
78 | O=C(O)c1cccc(S(=O)(=O)N2CCc3ccccc3C2)c1 | 7.64% (inactive) | 
